70 molecules from PubChem BioAssay AID2546 (National Center for Advancing Translational Sciences (NCATS), 2010) can be followed below.

Among all 310,000 compounds or so, about 11,000 (3.5%) were called active. Entries that show only a call come without a potency. Inconclusive results (about 8%) are left out. Calls follow the shape of the dose curve; as a rule, active = well fitted inhibition curve with a large enough effect; inconclusive = small, poorly fitted or top-dose-only effect, or effect the other way; inactive = flat fitted curve, though single readings scatter. For the sample, actives were picked, then their nearest neighbours and some compounds at random.
Potency is read from the fitted curve at half-maximal effect.

This assay is described as follows: VP16 counterscreen qHTS for inhibitors of ROR gamma transcriptional activity.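 Also: Gal4-VP16 expression switched on by copper sulfate through the metallothionein promoter; nearly all actives have a fitted effect of over 50% in size.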 As to conditions: Drosophila S2 Gal4-VP16 UAS-luciferase, luminescence, 20 h; series mostly up to 53.6 µM.
For `Cc1cc(Cl)ccc1C(=O)C1CCCN(C(=O)c2nonc2C)C1` (stereo not given), the Potency entry is “inactive”.

As to `O=C(CNC(=O)c1cccnc1)N/N=C/c1cccnc1`, the Potency entry is “inactive”.

As for `Cc1ccc(CNS(=O)(=O)c2ccc3c(c2)N(C)CCO3)cc1`, the Potency result is “inactive”.

Take `O=C(O)CSCC(=O)Nc1cccc(C(F)(F)F)c1`: the Potency entry was “inactive”.

In the case of `CC(C)c1ccc(/C=C2\NC(=O)NC2=O)cc1`, the Potency entry is “inactive”.

As for `Cc1ccc(OCCCC(=O)Nc2ccc(S(=O)(=O)Nc3cc(C)nc(C)n3)cc2)cc1`, the Potency result was “inactive”.

Turning to `CCN1CC(CN(C)Cc2nc(-c3ccc(Cl)cc3)no2)CC1=O` (stereo not given), the Potency was 10 µM (active).

Consider `COc1ccc(C(=O)CSc2nc(C)cc(C)n2)cc1[N+](=O)[O-]`, for which the Potency entry is “inactive”.

As for `CC(C)(C)C1CCC(=NNC(=O)c2ccc(Br)o2)CC1` (stereo not given), the Potency result was “inactive”.

Take `COc1cccc(/C=N/NC(=O)c2[nH]nc3c2CCc2ccccc2-3)c1O`: the Potency was 0.794 µM (active).

With `CCn1c(C(C)C)n[nH]c1=S`, the Potency result is “inactive”.

For `O=C(NC(=S)N1CCCCC1c1cccnc1)c1ccccc1` (stereo not given), the Potency is 4.47 µM (active).

In the case of `COc1ccc(CC(=O)NCC(=O)N/N=C/c2cc(Br)ccc2OC)cc1`, the Potency entry is “inactive”.

Consider `COc1ccccc1OCC(=O)Nc1c2c(nn1-c1ccc(F)cc1)CS(=O)(=O)C2`, for which the Potency entry is “inactive”.

For `Cc1ccc(-c2nc3ccccc3[nH]c2=O)cc1`, the Potency entry was “inactive”.

As for `COc1cc2c(C(=O)O)c(C)n(C)c2c2ccccc12`, the Potency result was “inactive”.

As for `Cc1onc(-c2c(Cl)cccc2Cl)c1C(=O)NNC(=O)c1c(-c2c(Cl)cccc2Cl)noc1C`, the Potency result was “inactive”.

For `CSc1ccc(CNCCN2CCOCC2)cc1`, the Potency entry is “inactive”.

Regarding `O=C1CSC(c2ccccc2)N1c1nc(-c2ccc(Cl)cc2Cl)cs1` (stereo not given), the Potency entry was “inactive”.

In the case of `O=c1c2ccccc2nc2n1C(CSCc1cccc(C(F)(F)F)c1)CS2` (stereo not given), the Potency was 7.94 µM (active).

For the molecule `CCc1ccc(N2CC(C(=O)N3CCCCCC3)CC2=O)cc1` (stereo not given), the Potency entry is “inactive”.

Consider `CCOC(=O)c1ccc(NC(=O)Cn2nnc(-c3ccc(C)cc3)n2)cc1`, for which the Potency result was “inactive”.

Take `CCN(CC)C(=O)COc1coc(CN2CCN(Cc3ccccc3)CC2)cc1=O`: the Potency result is “inactive”.

On to `O=C(c1ccccc1)c1ccc(C(=O)N2CCN(c3ccccc3)CC2)cc1`, for which the Potency result was “inactive”.

In the case of `CCn1ccnc1CN(C)C(=O)c1cc(COc2ccc(Cl)cc2OC)on1`, the Potency result is “inactive”.

Consider `CCSc1nc2sc3c(c2c(=O)n1-c1ccc(C)cc1)CCN(C)C3`, for which the Potency result was “inactive”.

As for `CCCNC(=O)CSc1nc(Cc2ccccc2)nc2ccccc12`, the Potency result was “inactive”.

Turning to `CC(C)n1c(=S)[nH]c2cc(C(F)(F)F)ccc21`, the Potency was 10 µM (active).

For the molecule `Cc1cc(C(=O)NC2CC(C)(C)Cc3c2cnn3-c2ccccc2)n[nH]1` (stereo not given), the Potency entry is “inactive”.

With `CC1C(=O)N(Cc2ccccc2)c2ccccc2N1C(=O)c1ccccc1` (stereo not given), the Potency entry was “inactive”.

For the molecule `Cc1ccc(CN2CCNC(=O)C2CC(=O)NCc2csc(C(C)C)n2)cc1` (stereo not given), the Potency entry was “inactive”.

Turning to `CCn1c(NCCc2ccc(OC)c(OC)c2)nc2c1c(=O)n(C)c(=O)n2C`, the Potency result is “inactive”.

On to `COc1ccc(S(=O)(=O)Nc2ccc3oc(C)c(C(C)=O)c3c2)cc1`, for which the Potency was 11.2 µM (active).

On to `C=CCNC(=S)NNC(=O)c1cc(Cl)ccc1OC`, for which the Potency result is “inactive”.

On to `CCOC(=O)c1c(NC(=S)Nc2ccccc2)sc2c1CCN(C)C2`, for which the Potency result was “inactive”.

With `COc1ccc(/C=N/NC(=O)c2ccccc2)cc1OS(=O)(=O)c1ccccc1`, the Potency result is “inactive”.

Regarding `O=C(Cc1csc(Nc2nc(=S)[nH]c3ccccc23)n1)NCCCN1CCN(c2cccc(Cl)c2)CC1`, the Potency is 7.08 µM (active).

With `Cc1nc2ccc(S(=O)(=O)N(C)CC(=O)NC(C)c3ccccc3)cc2s1` (stereo not given), the Potency entry is “inactive”.

With `CNC(=O)C(NC(=O)c1ccccc1)=C(C)C`, the Potency entry is “inactive”.

Consider `CCOC(=O)N1CCN(Cc2nc3cc(NC(=O)CC)ccc3n2CC)CC1`, for which the Potency entry is “inactive”.

Take `COCCN(CCOC)C(=S)Nc1ccccc1Cl`: the Potency result is “inactive”.

As for `CN(Cc1ccccc1)C(=O)c1ccc(COc2ccccc2)cc1`, the Potency result is “inactive”.

Take `C=C(C)CNC(=S)/N=c1\scc(C)n1CC`: the Potency was 8.91 µM (active).

In the case of `Cc1nc(/N=C(\N)NC(=O)NC2CCCCC2)nc2ccccc12`, the Potency was 7.94 µM (active).

In the case of `Cc1cc(-c2n[nH]c(=S)n2-c2ccc(C)c(C)c2)no1`, the Potency result is “inactive”.

`COc1cc(/C=N/NC(=O)c2ccc(N3CCCC3=O)cc2)ccc1O`: the Potency entry was “inactive”.

Consider `COc1ccccc1-c1sc2ccccc2c1-c1ccc(C(C)=O)cc1`, for which the Potency result was “inactive”.

`O=C(Nc1ccc(Br)cc1)c1cc(S(=O)(=O)Nc2ccccn2)ccc1Cl`: the Potency entry is “inactive”.

Take `O=C(Nc1ccc2nc3n(c(=O)c2c1)CCCCC3)c1ccccc1Cl`: the Potency result was “inactive”.

For the molecule `CCNC(=O)N1CCCC(C(=O)c2ccc(-c3ccccc3)cc2)C1` (stereo not given), the Potency result is “inactive”.

As to `COc1cc(/C=N/O)ccc1OCc1ccc([N+](=O)[O-])cc1`, the Potency result was “inactive”.

On to `COc1ccccc1-c1nc(SC)n[nH]1`, for which the Potency entry was “inactive”.

In the case of `Cc1cccc(NC(=O)c2cccnc2Cl)n1`, the Potency entry is “inactive”.

As to `Cc1ccc(/C=N/NC(=O)CSc2ccccn2)o1`, the Potency result was “inactive”.

`Cc1nn(CC(=O)NC2CCCCC2)c(=O)c2cccn12`: the Potency entry is “inactive”.

On to `Cc1ccc(-c2cc(C(=O)N/N=C/C=C/c3ccco3)c3ccccc3n2)cc1C`, for which the Potency was 4.47 µM (active).

For `O=C1CCN(CCCc2ccccc2)CCN1CCO`, the Potency result is “inactive”.

As to `COc1cc(/C=C(\C#N)c2nc3ccccc3[nH]2)ccc1O`, the Potency entry is “inactive”.

On to `O=C(/C=C/c1ccc(Cl)cc1)N1CCN(c2ccccc2[N+](=O)[O-])CC1`, for which the Potency entry was “inactive”.

Turning to `COc1cccc(-c2nnc(NC(=O)c3ccc(S(=O)(=O)N(CC(C)C)CC(C)C)cc3)o2)c1`, the Potency is 0.355 µM (active).

As for `COc1ccc(-c2cc(=O)oc3cc(OCC(=O)N(C)C4CCS(=O)(=O)C4)ccc23)cc1` (stereo not given), the Potency result was “inactive”.

On to `S=C(NCc1ccc(Cl)cc1)NC1CCCCC1`, for which the Potency was 7.94 µM (active).

As for `CCCCn1c(N)c(N(CC)C(=O)c2ccccc2C(F)(F)F)c(=O)[nH]c1=O`, the Potency result is “inactive”.

In the case of `Cc1ccc(NC(=O)c2cc3ccccc3o2)cc1`, the Potency entry was “inactive”.

For the molecule `CC(C)NC(=O)C(c1ccc(F)cc1)N(C(=O)CCC(=O)Nc1ccccn1)c1ccccc1F` (stereo not given), the Potency entry was “inactive”.

As for `CS(=O)(=O)c1sc(C(=O)NC(=S)Nc2ccc(OC(F)(F)F)cc2)c2c1C=CCC2`, the Potency was 11.2 µM (active).

`O=C(Nc1cccnc1)c1cccc(S(=O)(=O)N2CCCC2)c1`: the Potency result is “inactive”.

Take `CCc1c(C)c2ccc(OC3CCCCC3=O)cc2oc1=O` (stereo not given): the Potency entry is “inactive”.

`CCOc1ccc(CC(=O)NC2CCN(Cc3ccccc3)CC2)cc1`: the Potency entry was “inactive”.

Turning to `CC1CN(C(=O)CCC(=O)NCCCN2CCC(Cc3ccccc3)CC2)c2cc(Cl)ccc2O1` (stereo not given), the Potency result is “inactive”.
